Test results taken from PubChem BioAssay (NCATS).
Inconclusive results are not listed. Active and inactive are the calls of the source. Unless noted, calls follow the shape of the dose curve; as a rule, active = well fitted curve in the direction sought with a large enough effect; inconclusive = small, poorly fitted or top-dose-only effect, or another doubt; inactive = no such curve, though single readings can be large; an effect the other way counts as inactive or inconclusive.

Assays:
[1] = biological target: Lysosomal acid glucosylceramidase (Homo sapiens) (UniProt P04062); test: Glucocerebrosidase-p2 (AID 348; in the data active = potency below about 10 µM; also: potency is read from the fitted curve at half-maximal effect); conditions: purified GBA, blue fluorogenic substrate, 40 min
Outline: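 Normal human glucocerebrosidase (0.2 nM) with blue fluorogenic substrate (80 uM final) in citrate/phosphate pH 5.9 with 10mM sodium taurocholate, 0.01% tween-20; 40 min RT, NaOH/glycine stop; fluorescence Ex 365/Em 440; AC50 from a titration from 0.6 nM upwards.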

[2] = AP1 Signaling Pathway (AID 357; active = well fitted curve in either direction with a large enough effect, not every such curve was filed as active;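 also: ME-180 reporter cells stimulated with EGF at its EC50 level; % is scaled to controls: 0 for no effect and ±100 for the full control effect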); conditions: ME-180 AP-1-bla reporter, EGF-induced, beta-lactamase ratio, 5 h; at 7.69 µM (top of the series) unless noted
Outline: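 Cells are seeded overnight, exposed to compound titrations and an EC50 level of EGF for 5 hours at 37 °C, then loaded with CCF4 dye for 2.5 hours. Beta-lactamase activity under the AP-1 element is read as a blue/green ratio.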

[3] = NFAT Signaling Pathway (AID 444; active = well fitted curve in either direction with a large enough effect, not every such curve was filed as active;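 also: carbachol stimulus at about its EC50 of 1 µM final; % is scaled to controls: 0 for no effect and ±100 for the full control effect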); conditions: Jurkat NFAT-bla M1, carbachol, beta-lactamase ratio, 5 h; at 7.69 µM (top of the series) unless noted
Outline: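 Read-out: CCF4 FRET ratio (460 nm/530 nm) after 1 h RT dye loading, used for %activity and AC50 from titration series. Cells: Jurkat NFAT-β-lactamase/M1 line, treated with compound plus 1 uM carbachol for 5 h, 37 °C.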

[4] = Stat Signaling Pathway (AID 446; active = well fitted curve in either direction with a large enough effect, not every such curve was filed as active;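 also: ME-180 cervical cancer cells given 40 pM IL-6 alongside compound; SIE-controlled beta-lactamase reporter measured as 460/530 nm FRET emission ratio; % is scaled to controls: 0 for no effect and ±100 for the full control effect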); conditions: ME-180 SIE beta-lactamase reporter, IL-6 stimulated, 5 h; at 7.69 µM (top of the series) unless noted
Outline: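 FRET read-out (405 nm excitation, 460/530 nm emission) of a beta-lactamase reporter under a STAT-inducible element in ME-180 cervical carcinoma cells. Cells with compound receive 40 pM IL-6 for 5 h. Values are normalised to AC90 stimulation and AC90 JAK-inhibitor controls.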

[5] = biological target: Glucocorticoid receptor (Homo sapiens) (UniProt P04150); test: GR-GFP Redistribution (AID 450;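 active = compounds whose dose series gives a full or clear partial fitted curve of increased nuclear translocation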; also: potency is read from the fitted curve at half-maximal effect); conditions: U2OS GR-GFP nuclear translocation, laser cytometry, 2 h
[6] = biological target: Mitogen-activated protein kinase 10 (Mus musculus) (UniProt Q61831); test: JNK3 AlphaScreen Assay (AID 530; active = well fitted curve in either direction with a large enough effect, not every such curve was filed as active;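 also: kinase came from lysate of stimulated human HepG2 cells; signal reports phosphorylation of biotinylated GST-cJun 1-79 at Ser73 with 10 µM ATP; % is scaled to controls: 0 for no effect and ±100 for the full control effect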); conditions: JNK3 lysate, c-Jun phosphorylation; series mostly up to 57.1 µM
Outline: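 qHTS titrations with 15 min compound pre-incubation before adding ATP (10 uM final). Read-out: AlphaScreen of Ser73-phosphorylated biotin-GST-cJun using HepG2 lysate JNK3 activated by IL-1β and TNFα.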

[7] = biological target: 3',5'-cyclic-AMP phosphodiesterase 4B (Homo sapiens) (UniProt Q07343); test: qHTS Assay for Inhibitors of PDE-IV (AID 607; active = well fitted activation curve with a large enough effect in the main read-out, with a control signal flat, not every such curve was filed as active; also: % of control where 0% means no effect); conditions: HEK293 ACTOne CNG channel cells, membrane potential fluorescence; series mostly up to 22.9 µM
Outline: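 Cell-based read-out of cAMP via a modified cyclic nucleotide-gated channel and membrane potential dye (535/590 nm) in HEK293 cells expressing PDE4 endogenously. Compounds tested up to 22.9 uM final; 100 uM RO 20-1724 reference.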

[8] = biological target: Dual specificity protein kinase CLK4 (Homo sapiens) (UniProt Q9HAZ1); test: qHTS Assay for Inhibitors of CDC-like Kinase 4 (Kinase-Glo Assay) (AID 1770); conditions: recombinant Clk4, Kinase-Glo ATP depletion luminescence; series mostly up to 66.7 µM; also: % is scaled to controls: 0 for no effect and ±100 for the full control effect; nearly all actives have a fitted effect of over 65% in size
Outline: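 25 nM Clk4 with 100 uM RS repeat peptide and 1 uM ATP (final) in Tris pH7.5, 10 mM MgCl2, 4.5 h at room temperature. Remaining ATP measured by Kinase-Glo luciferase luminescence.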

[9] = biological target: Dual specificity protein kinase CLK4 (Homo sapiens) (UniProt Q9HAZ1); test: qHTS Assay for Inhibitors of CDC-like Kinase 4 (ADP-Glo Assay) (AID 1771); conditions: recombinant CLK4, ADP-Glo luminescence; series mostly up to 80 µM; also: % is scaled to controls: 0 for no effect and ±100 for the full control effect; nearly all actives have a fitted effect of over 70% in size
Outline: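 Compounds are pin-transferred onto substrate mix (100 uM RS peptide, 1 uM ATP), then 25 nM Clk4 is added. After 1 hr at room temperature, ADP-Glo reagent runs 45 min, detection reagent 30 min, then luminescence is read.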

[10] = biological target: Ubiquitin carboxyl-terminal hydrolase 1 (Homo sapiens) (UniProt O94782); test: Inhibitors of USP1/UAF1: Pilot qHTS (AID 504865); conditions: purified USP1/UAF1, Ub-rhodamine cleavage fluorescence; series mostly up to 54.9 µM;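 also: rhodamine fluorescence freed from ubiquitin-rhodamine substrate followed over time; top concentration of the series differs between compounds; % is scaled to controls: 0 for no effect and ±100 for the full control effect; nearly all actives have a fitted effect of over 35% in size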
Outline: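 USP1/UAF1 complex at 1 nM preincubated 15 min at room temperature with compound, then Ub-Rho substrate added at 150 nM final. Fluorescence (480/540 nm) read kinetically in 50 mM HEPES pH 7.8, 0.5 mM EDTA, 1 mM TCEP, 0.1 mg/ml BSA, 0.01% Tween-20.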

[11] = Primary qHTS for small molecule stabilizers of the endoplasmic reticulum resident proteome: Secreted ER Calcium Modulated Protein (SERCaMP) assay (AID 1508630); conditions: SH-SY5Y GLuc-SERCaMP (Gaussia luciferase released on ER calcium loss) secretion, thapsigargin, luminescence; series mostly up to 38.4 µM; also: % is scaled to controls: 0 for no effect and ±100 for the full control effect
Outline: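 The SH-SY5Y reporter protocol was run at 3 concentrations up to 38.3 uM (primary) or 11 concentrations (follow-up): 16 h compound, 100 nM thapsigargin for 4 h, then extracellular luciferase luminescence.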

[12] = biological target: Cytochrome P450 1A2 (Homo sapiens) (UniProt P05177); test: p450-cyp1a2 (AID 410; calls by dose curve; also: potency is read from the fitted curve at half-maximal effect;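 as to activity change, negative = inhibition: -100% = full effect of reference inhibitor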); conditions: recombinant CYP1A2, luciferin-ME demethylation, luminescence; series mostly up to 57 µM
Outline: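 O-Demethylation of luciferin 6' methyl ether by human CYP1A2 is monitored as luciferase luminescence. Substrate sits at Km (100uM); enzyme is 20nM. Values are scaled to 57 uM furafylline as maximal inhibition.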

[13] = biological target: Glucocorticoid receptor (Homo sapiens) (UniProt P04150); test: GR-EFC Redistribution (AID 451; calls by dose curve; also: potency is read from the fitted curve at half-maximal effect); conditions: CHO-K1 GR-EFC translocation, beta-gal luminescence, 2 h
Outline: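 Translocation of GR-ED fusion to nuclear EA restores b-gal, read by luminescence after 1 h room-temperature detection. Engineered CHO-K1 biosensor cells, 1,000/well, exposed 2 h at 37 C to titrations up to 46 uM final.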

[14] = biological target: Cytochrome P450 3A4 (Homo sapiens) (UniProt P08684); test: qHTS Assay for Activators of Cytochrome P450 3A4 (AID 885); conditions: recombinant CYP3A4, Luciferin-PPXE luminescence, 60 min; series mostly up to 57.1 µM; also: nearly all actives have a fitted effect of over 65% in size; also: potency is read from the fitted curve at half-maximal effect
Outline: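 Luminescent readout of luciferin formed from 25 uM Luciferin-PPXE (KM level) by 20 nM CYP3A4 in 200 mM KPO4, with 60 min NADPH-driven reaction at room temperature after 10 min compound exposure. Ketoconazole (57 uM) defined 100% inhibition.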

[15] = biological target: Cytochrome P450 2D6 (Homo sapiens) (UniProt P10635); test: qHTS Assay for Inhibitors and Substrates of Cytochrome P450 2D6 (AID 891); conditions: recombinant CYP2D6, luciferin-ME EGE luminescence; series mostly up to 57.1 µM; also: potency is read from the fitted curve at half-maximal effect; nearly all actives have a fitted effect of over 60% in size
Outline: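 Luminescent read-out of luciferin formed by 5 nM human CYP2D6 demethylating 30 uM Luciferin-ME EGE (Km level) over 60 min at room temperature after NADPH regeneration addition. Data normalized to full inhibition by 1.43 uM quinidine.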

[16] = qHTS Assay for Lipid Storage Modulators (AID 1519; calls by dose curve); conditions: Drosophila S3 cells, BODIPY lipid droplet/cell ratio, laser cytometry, cells loaded with oleic acid; for activity change, negative = inhibition: at 57.5 µM (top of the series)
Outline: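 Cells seeded at 5,000 per well were treated with compounds over a concentration series and loaded with oleic acid (400 uM, as added). Lipid droplet fluorescence (488 nm excitation, 500-530 nm channel) was read by laser-scanning cytometry and normalized to 20 uM Triacsin C.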

[17] = biological target: Cytochrome P450 3A4 (Homo sapiens) (UniProt P08684); test: qHTS Assay for Inhibitors and Substrates of Cytochrome P450 3A4 (AID 884); conditions: recombinant CYP3A4, Luciferin-PPXE luminescence; series mostly up to 57.1 µM; also: nearly all actives have a fitted effect of over 50% in size; also: potency is read from the fitted curve at half-maximal effect
Outline: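 Luminescent readout of luciferin produced by CYP3A4 (20 nM) dealkylation of Luciferin-PPXE, 25 uM (its KM). NADPH-driven reaction ran 60 min at RT after 10 min compound preincubation; data scaled to 57 uM ketoconazole as 100% inhibition.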

[18] = qHTS Assay for Identification of Small Molecule Agonists for Hypoxia Response Element Signaling Pathway (AID 914; active = well fitted activation curve with a large enough effect in the signal ratio, with a control signal flat, not every such curve was filed as active; the % refers to the signal ratio; also: % of control where 0% means no effect); conditions: ME-180 (cervical carcinoma) HRE-bla reporter, beta-lactamase ratio, CoCl2, 17 h; activation: stronger effect = higher value
Outline: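 Positive modulation of EC50 CoCl2-induced hypoxia response element signaling is measured in ME-180 cells with a beta-lactamase reporter. Compounds are titrated, incubation runs 17 hours, and %Activity derives from the blue/green ratio.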

[19] = Confirmation and Secondary Assay for Modulators of Hemoglobin Beta Chain Splicing at IVS2 654 locus (AID 910); conditions: HeLa EGFP-654 splicing reporter, GFP fluorescence, 48 h; series mostly up to 38.3 µM;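 also: HeLa cells stably carrying EGFP split by mutant beta-globin IVS2-654 intron; per-well total GFP intensity by laser scanning cytometry after 2-day treatment; % of control where 0% means no effect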
Outline: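 Readout: per-well total peak green fluorescence (488 nm ex, 500–520 nm em) from objects 5–250 µm, reflecting correct splicing of an EGFP-654 reporter. Compounds were applied for 2 days at 37 °C to overnight-plated HeLa EGFP-654 cells; controls were DMSO and 500 nM IVS2-654 PNA.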

[20] = Confirmation and Secondary Assay for Modulators of Hemoglobin Beta Chain Splicing at IVS2 705 locus (AID 930); conditions: HeLa EGFP-705 splicing reporter, GFP fluorescence, 48 h; series mostly up to 38.3 µM;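 also: HeLa cells stably expressing the EGFP-705 splicing reporter; GFP fluorescence per well restored by corrected splicing of the IVS2-705 intron in EGFP; % of control where 0% means no effect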
Outline: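 First, HeLa EGFP-705 cells are seeded at 500/well in Optimem with 2% FCS and left overnight. Next, compound or DMSO is added for 2 days. Finally wells are laser-scanned and total peak GFP intensity scored.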

[21] = biological target: Dual specificity protein kinase CLK4 (Homo sapiens) (UniProt Q9HAZ1); test: qHTS Assay for Inhibitors of CDC-like Kinase 4 (ADP-FP Assay) (AID 1795); conditions: Transcreener ADP fluorescence polarization; series mostly up to 50 µM;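 also: recombinant human CLK4 phosphorylating RS repeat peptide at 1 µM ATP; % is scaled to controls: 0 for no effect and ±100 for the full control effect; nearly all actives have a fitted effect of over 60% in size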
Outline: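 Recombinant Clk4 (6.25 nM) phosphorylated 100 uM RS repeat peptide with 1 uM ATP in 25 mM Tris pH 7.5, 10 mM MgCl2, 0.5 mM EGTA, 2.5 mM DTT, 0.01% Triton X-100 for 1 h. ADP was detected by Transcreener ADP2 competitive fluorescence polarization after 30 min at room temperature.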

[22] = measured here: cell count channel max response
[23] = measured here: lipid channel max response

Cytochrome P450 1A2 (Homo sapiens), sequence (P05177 whole entry, looked up): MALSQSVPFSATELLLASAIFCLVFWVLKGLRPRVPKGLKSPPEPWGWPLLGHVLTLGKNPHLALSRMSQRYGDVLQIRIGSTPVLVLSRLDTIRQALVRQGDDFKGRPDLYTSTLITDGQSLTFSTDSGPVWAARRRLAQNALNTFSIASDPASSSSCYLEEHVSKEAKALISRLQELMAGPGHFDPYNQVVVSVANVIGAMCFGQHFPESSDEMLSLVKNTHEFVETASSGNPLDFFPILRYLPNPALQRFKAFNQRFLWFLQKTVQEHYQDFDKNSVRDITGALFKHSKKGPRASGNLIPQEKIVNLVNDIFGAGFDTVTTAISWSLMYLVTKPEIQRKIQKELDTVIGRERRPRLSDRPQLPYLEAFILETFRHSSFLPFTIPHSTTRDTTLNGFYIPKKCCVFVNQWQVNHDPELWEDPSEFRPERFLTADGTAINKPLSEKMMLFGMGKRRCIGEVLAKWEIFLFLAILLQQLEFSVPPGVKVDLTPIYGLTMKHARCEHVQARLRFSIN
3',5'-cyclic-AMP phosphodiesterase 4B (Homo sapiens), sequence (Q07343 whole entry, looked up): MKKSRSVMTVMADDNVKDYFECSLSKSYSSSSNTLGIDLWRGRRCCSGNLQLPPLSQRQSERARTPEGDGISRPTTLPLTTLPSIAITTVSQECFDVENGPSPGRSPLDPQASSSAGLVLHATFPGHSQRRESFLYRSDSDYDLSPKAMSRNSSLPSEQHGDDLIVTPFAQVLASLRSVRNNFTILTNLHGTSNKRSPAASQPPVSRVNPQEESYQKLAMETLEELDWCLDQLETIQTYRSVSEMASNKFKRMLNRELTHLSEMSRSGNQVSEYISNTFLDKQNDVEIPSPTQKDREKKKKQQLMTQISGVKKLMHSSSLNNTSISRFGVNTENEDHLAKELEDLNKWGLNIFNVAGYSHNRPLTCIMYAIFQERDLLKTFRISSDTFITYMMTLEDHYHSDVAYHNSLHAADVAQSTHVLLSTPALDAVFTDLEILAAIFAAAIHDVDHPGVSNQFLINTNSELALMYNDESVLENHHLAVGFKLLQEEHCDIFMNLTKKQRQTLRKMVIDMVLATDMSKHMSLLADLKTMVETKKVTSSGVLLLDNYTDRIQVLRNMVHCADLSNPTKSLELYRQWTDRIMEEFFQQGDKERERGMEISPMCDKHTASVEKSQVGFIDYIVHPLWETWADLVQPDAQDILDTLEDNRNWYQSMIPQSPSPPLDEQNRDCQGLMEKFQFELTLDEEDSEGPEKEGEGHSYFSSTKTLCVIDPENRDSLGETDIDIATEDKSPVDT
Ubiquitin carboxyl-terminal hydrolase 1 (Homo sapiens), sequence (O94782 whole entry, looked up): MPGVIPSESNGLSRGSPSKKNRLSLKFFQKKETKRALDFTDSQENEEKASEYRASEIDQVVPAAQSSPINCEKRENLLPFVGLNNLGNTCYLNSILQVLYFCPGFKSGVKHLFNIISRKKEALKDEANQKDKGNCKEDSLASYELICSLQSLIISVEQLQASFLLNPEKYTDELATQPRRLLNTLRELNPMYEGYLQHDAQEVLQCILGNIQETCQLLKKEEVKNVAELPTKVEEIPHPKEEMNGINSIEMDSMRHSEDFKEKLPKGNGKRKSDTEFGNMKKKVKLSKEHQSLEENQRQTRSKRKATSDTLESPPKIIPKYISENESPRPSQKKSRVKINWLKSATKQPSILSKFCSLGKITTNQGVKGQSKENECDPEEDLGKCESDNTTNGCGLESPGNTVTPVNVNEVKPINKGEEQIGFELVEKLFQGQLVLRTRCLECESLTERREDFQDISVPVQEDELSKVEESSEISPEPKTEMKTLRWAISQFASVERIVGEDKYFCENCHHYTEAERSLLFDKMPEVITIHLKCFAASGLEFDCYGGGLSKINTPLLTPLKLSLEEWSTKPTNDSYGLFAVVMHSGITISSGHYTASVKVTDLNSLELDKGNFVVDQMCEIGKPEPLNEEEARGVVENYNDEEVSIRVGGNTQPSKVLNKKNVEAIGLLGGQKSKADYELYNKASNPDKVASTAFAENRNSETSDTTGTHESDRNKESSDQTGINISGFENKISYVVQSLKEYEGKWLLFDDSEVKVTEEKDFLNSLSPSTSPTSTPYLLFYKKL
Dual specificity protein kinase CLK4 (Homo sapiens), sequence (Q9HAZ1 whole entry, looked up): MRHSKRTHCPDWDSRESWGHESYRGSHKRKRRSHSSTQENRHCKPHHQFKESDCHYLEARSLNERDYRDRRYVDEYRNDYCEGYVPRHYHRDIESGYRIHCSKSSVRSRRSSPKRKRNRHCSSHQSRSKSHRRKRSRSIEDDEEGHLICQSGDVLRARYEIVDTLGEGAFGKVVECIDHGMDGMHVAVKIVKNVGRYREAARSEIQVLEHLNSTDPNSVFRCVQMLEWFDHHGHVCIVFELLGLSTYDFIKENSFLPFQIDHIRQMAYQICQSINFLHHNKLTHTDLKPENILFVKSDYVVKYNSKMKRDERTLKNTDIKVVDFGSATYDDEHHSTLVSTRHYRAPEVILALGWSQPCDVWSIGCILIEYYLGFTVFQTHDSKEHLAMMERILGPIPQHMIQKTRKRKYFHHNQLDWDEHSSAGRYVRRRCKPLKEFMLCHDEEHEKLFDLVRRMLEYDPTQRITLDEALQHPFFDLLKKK
Lysosomal acid glucosylceramidase (Homo sapiens), sequence (P04062 whole entry, looked up): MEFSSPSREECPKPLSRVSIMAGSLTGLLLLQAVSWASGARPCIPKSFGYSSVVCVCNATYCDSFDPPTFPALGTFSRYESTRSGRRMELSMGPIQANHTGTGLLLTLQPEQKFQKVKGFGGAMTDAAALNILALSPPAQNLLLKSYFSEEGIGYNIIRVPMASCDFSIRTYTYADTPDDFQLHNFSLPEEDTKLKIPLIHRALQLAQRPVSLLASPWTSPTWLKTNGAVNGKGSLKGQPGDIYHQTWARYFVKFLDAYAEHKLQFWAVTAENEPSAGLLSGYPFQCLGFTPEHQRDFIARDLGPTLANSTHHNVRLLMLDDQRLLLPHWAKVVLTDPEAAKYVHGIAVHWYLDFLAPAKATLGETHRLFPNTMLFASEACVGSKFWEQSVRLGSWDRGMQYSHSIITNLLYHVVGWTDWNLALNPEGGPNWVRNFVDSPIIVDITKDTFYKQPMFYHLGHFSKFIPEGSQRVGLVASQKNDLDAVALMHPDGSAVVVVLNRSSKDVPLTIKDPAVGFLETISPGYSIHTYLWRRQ
Cytochrome P450 3A4 (Homo sapiens), sequence (P08684 whole entry, looked up): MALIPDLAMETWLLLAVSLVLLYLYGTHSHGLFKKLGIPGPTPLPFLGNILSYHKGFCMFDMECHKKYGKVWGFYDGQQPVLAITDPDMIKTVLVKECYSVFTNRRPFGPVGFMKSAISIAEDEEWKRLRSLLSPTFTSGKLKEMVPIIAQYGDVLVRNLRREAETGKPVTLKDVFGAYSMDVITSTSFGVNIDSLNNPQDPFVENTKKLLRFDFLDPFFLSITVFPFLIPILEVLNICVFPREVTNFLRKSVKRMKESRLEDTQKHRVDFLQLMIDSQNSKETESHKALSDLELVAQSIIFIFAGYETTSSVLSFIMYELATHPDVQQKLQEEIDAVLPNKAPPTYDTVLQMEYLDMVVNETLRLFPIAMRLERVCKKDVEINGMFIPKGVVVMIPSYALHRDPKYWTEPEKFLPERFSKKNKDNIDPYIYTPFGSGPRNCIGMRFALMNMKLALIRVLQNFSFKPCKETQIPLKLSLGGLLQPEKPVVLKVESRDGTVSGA
Glucocorticoid receptor (Homo sapiens), sequence (P04150 whole entry, looked up, the tested form may be a part): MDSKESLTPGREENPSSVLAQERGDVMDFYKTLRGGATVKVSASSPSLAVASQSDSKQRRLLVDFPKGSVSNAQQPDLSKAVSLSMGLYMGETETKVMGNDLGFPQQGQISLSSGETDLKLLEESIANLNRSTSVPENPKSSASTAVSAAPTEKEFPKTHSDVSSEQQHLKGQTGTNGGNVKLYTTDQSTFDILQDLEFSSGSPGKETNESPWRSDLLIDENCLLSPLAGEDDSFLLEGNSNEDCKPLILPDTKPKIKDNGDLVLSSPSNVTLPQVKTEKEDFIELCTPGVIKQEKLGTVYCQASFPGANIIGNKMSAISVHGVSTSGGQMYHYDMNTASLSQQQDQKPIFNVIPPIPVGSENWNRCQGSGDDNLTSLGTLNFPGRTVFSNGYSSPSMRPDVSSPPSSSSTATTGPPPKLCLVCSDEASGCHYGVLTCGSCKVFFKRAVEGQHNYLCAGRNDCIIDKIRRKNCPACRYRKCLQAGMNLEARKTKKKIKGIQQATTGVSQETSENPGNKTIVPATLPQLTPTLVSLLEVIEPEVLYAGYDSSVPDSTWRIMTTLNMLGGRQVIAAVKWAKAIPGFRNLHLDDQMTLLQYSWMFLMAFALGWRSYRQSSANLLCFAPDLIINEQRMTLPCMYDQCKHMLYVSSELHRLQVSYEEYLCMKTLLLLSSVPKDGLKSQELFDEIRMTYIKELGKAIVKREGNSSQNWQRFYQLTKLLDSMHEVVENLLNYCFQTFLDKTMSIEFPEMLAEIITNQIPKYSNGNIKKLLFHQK
Cytochrome P450 2D6 (Homo sapiens), sequence (P10635 whole entry, looked up): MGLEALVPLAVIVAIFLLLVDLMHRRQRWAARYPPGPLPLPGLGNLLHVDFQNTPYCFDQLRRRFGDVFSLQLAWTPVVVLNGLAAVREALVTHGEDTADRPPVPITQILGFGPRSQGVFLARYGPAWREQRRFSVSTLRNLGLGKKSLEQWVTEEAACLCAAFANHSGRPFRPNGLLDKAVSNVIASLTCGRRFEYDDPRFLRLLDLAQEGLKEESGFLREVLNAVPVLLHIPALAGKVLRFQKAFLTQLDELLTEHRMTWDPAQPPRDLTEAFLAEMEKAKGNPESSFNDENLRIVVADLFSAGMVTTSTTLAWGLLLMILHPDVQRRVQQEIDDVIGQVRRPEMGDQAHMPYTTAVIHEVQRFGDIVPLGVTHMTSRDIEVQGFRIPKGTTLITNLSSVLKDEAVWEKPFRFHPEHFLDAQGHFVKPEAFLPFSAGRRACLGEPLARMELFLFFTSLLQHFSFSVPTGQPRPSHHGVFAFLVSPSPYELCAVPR

CN(C)c1ncc2nc(-c3cc(F)cc(F)c3)c(=O)n(C3CC3)c2n1
Potency [1]: > 11.4 µM (inactive) | activity change, negative = inhibition [2]: 5.31% (inactive) | activity change, negative = inhibition [3]: -6.61% (inactive) | activity, negative = inhibition [4]: 10.2% (inactive) | Potency [5]: > 9.22 µM (inactive) | outcome [6]: inactive | Potency [7]: inactive | Potency [8]: inactive | Potency [9]: inactive | Potency [10]: inactive | Potency [11]: inactive

O=C(c1ccco1)N1CCC2(CC1)CN(C(c1ccccc1)c1ccccc1)C2
Potency [1]: > 11.4 µM (inactive) | Potency [12]: inactive | activity change, negative = inhibition [3]: 11% (inactive) | activity, negative = inhibition [4]: -4.65% (inactive) | Potency [13]: > 46 µM (inactive) | outcome [6]: inactive | Potency [7]: inactive | Potency [14]: 10 µM (active) | Potency [15]: 1.26 µM (active) | activity change, negative = inhibition [16]: 2.1% (inactive) | max response [16, 22]: 5.15% | max response [16, 23]: 9.48% | Potency [11]: inactive

O=C(c1ccco1)N1CCC2(CC1)CN(c1ccccc1)C2
Potency [1]: > 11.4 µM (inactive) | Potency [12]: inactive | activity change, negative = inhibition [3]: 28.4% (inactive) | activity, negative = inhibition [4]: -9.25% (inactive) | Potency [13]: > 46 µM (inactive) | outcome [6]: inactive | Potency [7]: inactive | Potency [17]: inactive | Potency [14]: 15.8 µM (active) | activation [18]: -3.45% (inactive) | activity change, negative = inhibition [16]: 6.46% (inactive) | max response [16, 22]: 15.8% | max response [16, 23]: 25.8% | Potency [11]: inactive

CC(=O)N1CCC2(CC1)CN(c1ccccn1)C2
Potency [1]: > 11.4 µM (inactive) | activity change, negative = inhibition [2]: -8.91% (inactive) | Potency [12]: inactive | activity change, negative = inhibition [3]: 6.27% (inactive) | activity, negative = inhibition [4]: -0.186% (inactive) | Potency [13]: > 46 µM (inactive) | Potency [7]: inactive | Potency [11]: inactive

Cc1noc(C)c1-c1cc(NCc2ccccc2)ncn1
Potency [1]: > 11.4 µM (inactive) | Potency [12]: 5.01 µM (active) | activity, negative = inhibition [4]: -12.8% (inactive) | Potency [5]: > 46 µM (inactive) | Potency [13]: > 46 µM (inactive) | outcome [6]: inactive | Potency [7]: inactive | outcome [19]: inactive | outcome [20]: inactive | activity change, negative = inhibition [16]: 9.87% (inactive) | max response [16, 22]: 11.1% | max response [16, 23]: 18% | Potency [10]: inactive | Potency [11]: inactive

COc1ccc(C(=O)N2CCC3(CCN(C)CC3)CC2)cc1
activity change, negative = inhibition [2]: -25.4% (inactive) | Potency [12]: inactive | activity change, negative = inhibition [3]: -8.24% (inactive) | activity, negative = inhibition [4]: 2.9% (inactive) | Potency [13]: > 46 µM (inactive) | outcome [6]: inactive | Potency [7]: inactive | activation [18]: 5.39% (inactive) | activity change, negative = inhibition [16]: 3.67% (inactive) | max response [16, 22]: 8.31% | max response [16, 23]: 12.9% | Potency [11]: inactive

Cc1noc(C)c1-c1cncnc1NCc1ccccc1
Potency [1]: > 11.4 µM (inactive) | activity change, negative = inhibition [2]: -6.64% (inactive) | Potency [12]: 25.1 µM (active) | activity change, negative = inhibition [3]: 0.549% (inactive) | activity, negative = inhibition [4]: -5.87% (inactive) | Potency [5]: > 46 µM (inactive) | Potency [13]: > 46 µM (inactive) | outcome [6]: inactive | Potency [7]: inactive | Potency [17]: 2 µM (active) | Potency [14]: inactive | activation [18]: 4.46% (inactive) | Potency [8]: inactive | Potency [9]: inactive | Potency [21]: inactive | Potency [10]: inactive | Potency [11]: inactive
